Measurements taken from PubChem BioAssay (Tox21).
Records with an inconclusive call do not appear. Where a call stands in place of a potency, no number is given. Unmarked numbers belong to inactive results. Calls of active or inactive are those of the source. The call rests on the fitted dose curve; in most records, active means well fitted cell-killing curve with a large enough effect in the repeat runs; inconclusive means weak or mixed curves; inactive means flat fitted curve, though single readings scatter.

Assay: qHTS RealTime-Glo MT Cell Viability Assay in HepG2 cells - 32 hour (AID 1224877); further: nearly all actives have a fitted effect of over 55% in size
Conditions: RealTime-Glo luminescence; series mostly up to 76.8 µM
Text: U.S. Tox21 Program National Center for Advancing Translational Sciences [NCATS] NIH Chemical Genomics Center [NCGC] U.S. Environmental Protection Agency [EPA] National Institutes of Environmental Health Sciences [NIEHS] National Toxicology Program [NTP] U.S. Food and Drug Administration [FDA] Tox21 Assay Overview: Measure of cell viability is critical in the cell-base assay. Analysis of cell viability is necessary for the characterization of cell responses to cytotoxic drugs and environmental stress. A RealTime-Glo MT Cell Viability Assay to monitor cell viability in real time of continues cell culture during 40 hours of compound treatment was used to screen Tox21 10K library compounds in HepG2 cells. The RealTime-Glo MT Cell Viability Assay is a nonlytic, homogeneous, bioluminescent method to measure cell viability in real time using a simple, plate-based method. The assay involves adding NanoLuc luciferase and a cell-permeant prosubstrate to cells in culture. Viable cells reduce the proprietary prosubstrate to generate a substrate for NanoLuc luciferase. This substrate diffuses from cells into the surrounding culture medium, where it is rapidly used by the NanoLuc Enzyme to produce a luminescent signal. The signal correlates with the number of viable cells, making the assay well suited for cytotoxicity studies.
Tox21 Assay Protocol Summary: The mixture of HepG2 cell suspension and reagents were dispensed at 600cells/6 ul/well in 1536-well tissue culture treated black solid bottom plates using a Multidrop dispenser. After the assay plates were incubated at a 37 C/5% CO2 incubator for 5 hours, 23 nL of compounds dissolved in DMSO, positive and negative controls was transferred to the assay plate by a pintool work station. The plates were incubated at 37 C for 40 hours. The luminescence intensity were measured at 0h, 8h, 16h, 24h, 32h and 40h time points using ViewLux plate reader during compound treatment.

| SMILES | Potency | activity change, negative = cytotoxic |
| --- | --- | --- |
| C#CC(C)(C)O | inactive |  |
| CCCCCCCCSC(=O)Oc1cc(Cl)nnc1-c1ccccc1 | inactive |  |
| CCOC(=O)C(SP(=S)(OC)OC)c1ccccc1 (stereo not given) | inactive |  |
| Cc1ccc2cc(C)ccc2c1 | inactive |  |
| CCN[C@@H](C)Cc1cccc(C(F)(F)F)c1 | inactive |  |
| ClCCCCl | inactive |  |
| CCN1CCCC1CNC(=O)C(O)(c1ccccc1)c1ccccc1 (stereo not given) | inactive |  |
| O=C(NC(O)C(Cl)(Cl)Cl)NC(O)C(Cl)(Cl)Cl (stereo not given) | inactive |  |
| CCCC(C)C1(CC)C(=O)N=C(S)NC1=O (stereo not given) | inactive |  |
| O=c1[nH]c2ccccc2o1 | inactive |  |
| CC(Cc1ccccc1)NCCn1cnc2c1c(=O)n(C)c(=O)n2C (stereo not given) | inactive |  |
| Clc1nc(Cl)nc(Nc2ccccc2Cl)n1 | inactive |  |
| NNCc1ccccc1 | inactive |  |
| CC(=O)OCC1=C(C(=O)O)N2C(=O)[C@@H](N)[C@H]2SC1 |  | 0.0723% [at 15.8 µM] |
| COC1=CC(=O)O[C@@H](/C=C/c2ccccc2)C1 | inactive |  |
| COC(=O)c1ccccc1CS(=O)(=O)NC(=O)Nc1nc(OC)cc(OC)n1 | inactive |  |
| CN=CNc1ccc(C)cc1C | inactive |  |
| CCN[C@H](C)Cc1cccc(C(F)(F)F)c1 | inactive |  |
| CC(C)(C)C(=O)C(Cl)Cl | inactive |  |
| CCC(C)(C#N)N=NC(C)(C#N)CC (stereo not given) | inactive |  |

| SMILES | Potency | activity change, negative = cytotoxic |
| --- | --- | --- |
| CC(C)(C1CCC(O)CC1)C1CCC(O)CC1 (stereo not given) | inactive |  |
| Cc1ccc(Cl)c(O)c1 | inactive |  |
| CCSC(=O)Cl | inactive |  |
| [P]#[In] | inactive |  |
| CN1C(=O)COc2c(C(=O)NC3CN4CCC3CC4)cc(Cl)cc21 (stereo not given) | inactive |  |
| C[C@H](N)C(=O)c1ccccc1 | inactive |  |
| Oc1ccc(Cc2ccc(O)cc2)cc1 | inactive |  |
| COc1ccc(CN2CCNCC2)c(OC)c1OC | inactive |  |
| C[C@H](CN1CCOCC1)C(C(=O)N1CCCC1)(c1ccccc1)c1ccccc1 | inactive |  |
| CC1NCCOC1c1ccccc1 (stereo not given) | inactive |  |
| Cc1ccc2c(c1)C1CN(C)CCC1N2 (stereo not given) |  | -0.204% [at 15.8 µM] |
| O=C(O)CBr | inactive |  |
| BrCCc1ccccc1 | inactive |  |
| CCCC[N+](=O)[O-] | inactive |  |
| CC[C@@H](CO)NC(=O)[C@@H]1C=C2c3cccc4[nH]cc(c34)C[C@H]2N(C)C1 | inactive |  |
| Brc1c(Br)c(Br)c(Br)c(Br)c1Br |  | -8.23% [at 6.97 µM] |
| O=S1(=O)OCCO1 | inactive |  |
| CNC(=O)O/N=C(/CSC)C(C)(C)C | inactive |  |
| CC(C)(O)C(Cl)(Cl)Cl | inactive |  |
| CC1=C2[C@H]3OC(=O)[C@@H](C)[C@@H]3CC[C@@]2(C)C=CC1=O | inactive |  |
